Consider 18 compounds from PubChem BioAssay (EPA / NIEHS).

Several values for one entry are separate records, joined by “and”; a condition that tells them apart may be missing. Identical values can stand only once. Activity calls are given as the source filed them. Rule for the calls: active = hit-call score of the fitted dose curve at least 0.9, where 1 is the maximum; inactive = score below 0.9.

As usually defined, the AC50 is the midpoint of the concentration-response curve, whichever way the signal moves.

This assay is described as follows: CCTE_Shafer_MEA_dev_burst_duration_mean: CCTE's Neural Network Formation Assay for Mean Burst Duration, Shafer Lab (AID 2284045).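 For AC50: curve fitted for loss meaning shorter burst duration than DMSO.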 How it is done:
CCTE_Shafer_MEA_dev assay is conducted using Axion Biosystems 48 well microelectrode array (MEA) plates and Maestro recording system. Each well of the MEA plate contains a grid of 16 microelectrodes embedded in the culture surface. Electrically active cells, such as neurons, can be cultured over the electrodes, and electrical activity in these cells can be recorded extracellularly. The spontaneous firing of neurons is captured from each electrode on a microsecond timescale providing both temporally and spatially precise data. […] The CCTE_Shafer_MEA_dev assay uses primary cultures of rat cortical neurons. Recordings are made on days post-plating 5, 7, 9 and 12. As these cultures mature over time, neural networks develop functional activity and form cohesive networks in which electrical activity can be highly coordinated. CCTE_Shafer_MEA_dev_burst_duration_mean is 1 of 19 assay components of the CCTE_Shafer_MEA_dev assay. It measures the average time interval from the first spike (action potential firing) to the last spike in a singe-electrode burst (temporally-clustered group of spikes) during a recording in a microelectrode array (MEA) using Axion Biosystems Maestro 768 channel amplifier with the AxIS adaptive spike detector. The mean burst duration is averaged across the actively bursting electrodes to report a well-mean value. To collapse across multiple recordings made on days post-plating 5, 7, 9 and 12, the trapezoidal area-under-the-curve of the component is calculated.Data from the assay component CCTE_Shafer_MEA_dev_burst_duration_mean was analyzed into 1 assay endpoint. This assay endpoint, CCTE_Shafer_MEA_dev_burst_duration_mean, was analyzed in the negative analysis fitting direction relative to DMSO as the negative control and baseline of activity. Using a type of functional reporter, gain or loss-of-signal activity can be used to understand electrical activity.
On the day prior to culture, each well was coated thoroughly with 150 uL of 0.05% polyethyleneimine (PEI, Sigma Cat P3143) in 50 mM HEPES (Sigma Cat H7523) at a pH of 8. The plate was incubated at 37C for one hour. PEI was rinsed out with 500 uL of sterile water three times. Plates were stored at 4C until the day of culture. This culture was plated at a seeding density of 1.5 x 10^5 cells/well on a 48-well MEA plate, prepared as described above. Cells were administered via a 25 uL media/laminin ([…]; Sigma Cat L2020-1MG) drop directly onto the microelectrode array, as adding the cells with the laminin results in better attachment than pre-coating with laminin. After 2 hours, an additional 475 uL of cortical media was added and the cells returned to the incubator. Exposure starts at day 0 of plating and is continued over twelve days of network development until the experiment is terminated. Cells are fed with fresh medium on DIV 5 and 9, following the recordings on those days. The entire volume of media in the well is exchanged and any vehicle or compound treatment is renewed. Complete details are found in OP-NHEERL/ISTD/SBB/TJS/2015-03-r0 (available on request, email shafer.tim@epa.gov). Measurement of the electrical activity is non-invasive, and recordings can be made from the same plate over multiple different days of the culture. In cortical neurons, this allows for the measurement of extracellular action potentials over the period during which networks form in the MEA plate.
Turning to `O=C(Cl)C(F)(F)C(F)(F)C(F)(F)C(=O)Cl`, the outcome was inactive.
For the compound `CCOc1ccc2[nH]cc(C(=O)NCc3ccccc3)c(=O)c2n1`, the compound was called inactive.
Consider `c1ccc2cc3ccccc3cc2c1`, for which the result was inactive.
In the case of `COc1cc2c(c(OC)c1OC)-c1ccc(OC)c(=O)cc1[C@@H](NC(C)=O)CC2`, the AC50 is 6.51 nM (active).
With `FC(F)(F)COC(OCC(F)(F)F)OCC(F)(F)F`, the outcome was inactive.
Still for that read-out and setting: under `OC(Cn1cncn1)(Cn1cncn1)c1ccc(F)cc1F` stands “inactive”; under `CCCC(CCC)C(=O)O`, “inactive”.
For `Cn1cc[nH]c1=S`, the compound was called inactive.
With `Nc1ccn([C@@H]2O[C@H](CO)[C@@H](O)[C@@H]2O)c(=O)n1`, the half-maximal activity concentration (AC50) was 248 nM (active) and 1.85 µM (active).
On to `NNC(=O)c1ccncc1`, for which the call was inactive.
Regarding `FC(F)(F)C(F)(F)C(F)(F)C(F)(F)C(F)(F)C(F)(F)I`, the result was inactive.
Take `CCN(CC)C(=S)SSC(=S)N(CC)CC`: the AC50 is 103 nM (active) and 38.3 nM (active).
Consider `NCC(F)(F)C(F)(F)C(F)(F)C(F)(F)F`, for which the compound was called inactive.
For `CC[C@H](C)C(=O)O[C@H]1C[C@H](O)C=C2C=C[C@H](C)[C@H](CC[C@@H](O)C[C@@H](O)CC(=O)O)[C@H]21`, the outcome was inactive.
On to `OC(O)(C(F)C(O)(O)C(F)(F)F)C(F)(F)F`, for which the outcome was inactive.
On to `NC(=O)N1c2ccccc2C=Cc2ccccc21`, for which the compound was called inactive.
With `c1ccc2c(c1)-c1cccc3c1c-2cc1ccccc13`, the outcome was inactive.
For `OCCC(F)(F)C(F)(F)C(F)(F)C(F)(F)F`, the compound was called inactive.
